Assay results published in PubChem BioAssay (EPA / NIEHS).
Active and inactive are the calls of the source. How the source made its calls: active means hit-call score of the fitted dose curve at least 0.9, where 1 is the maximum; inactive means score below 0.9.

Assays:
[1] = ATG_GLI_CIS: Attagene CIS-FACTORIAL HepG2 Assay for human Zinc Finger Protein GLI1 (AID 2282945); settings: HepG2, Attagene cis-factorial reporter mRNA, GLI element; actives raise or lower the signal
Summary of the method: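 Bidirectional curve fits relative to DMSO, using reporter mRNA levels from RT-PCR plus capillary electrophoresis. Cells were HepG2 transiently carrying cis-regulated reporter constructs, harvested 24 h after dosing.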

[2] = target: Bile acid receptor (Homo sapiens) (UniProt Q96RI1); assay: ATG_IR1_CIS: Attagene CIS-FACTORIAL HepG2 Assay for human Nuclear Receptor Subfamily 1 Group H Member 4 (NR1H4), IR1 submotif (AID 2282946); settings: IR1 reporter transcription, actives raise or lower the signal
Chain of Bile acid receptor (Homo sapiens) (Q96RI1 whole entry, looked up): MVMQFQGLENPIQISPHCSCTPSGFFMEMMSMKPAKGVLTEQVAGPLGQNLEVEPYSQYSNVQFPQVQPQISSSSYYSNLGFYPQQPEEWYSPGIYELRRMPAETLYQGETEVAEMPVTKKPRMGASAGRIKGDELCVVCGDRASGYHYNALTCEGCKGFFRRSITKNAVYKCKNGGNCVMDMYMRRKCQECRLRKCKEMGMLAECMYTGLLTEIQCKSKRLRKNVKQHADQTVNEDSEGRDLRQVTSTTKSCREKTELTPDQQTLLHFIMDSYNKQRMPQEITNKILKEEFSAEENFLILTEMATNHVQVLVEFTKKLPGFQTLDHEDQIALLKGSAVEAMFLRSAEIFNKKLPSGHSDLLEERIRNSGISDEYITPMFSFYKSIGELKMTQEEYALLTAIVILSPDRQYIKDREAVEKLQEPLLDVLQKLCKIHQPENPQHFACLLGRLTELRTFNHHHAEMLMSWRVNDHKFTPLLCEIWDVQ
Summary of the method: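 HepG2 cells transiently transfected with multiplexed cis-element reporter units read endogenous transcription factor activity. After 24 h compound exposure, reporter mRNA was quantified by RT-PCR, fluorescent labelling, HpaI digestion and capillary electrophoresis; bidirectional fitting versus DMSO baseline.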

[3] = ATG_GRE_CIS: Attagene CIS-FACTORIAL HepG2 Assay for human Glucocorticoid Response Elements (GRE) (AID 2282947); settings: HepG2 GRE cis-reporter, Attagene multiplex mRNA; actives raise or lower the signal
Summary of the method: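 Reporter transcripts read by RT-PCR with capillary electrophoresis fluorescence after a 24 h chemical exposure of HepG2 cells transiently transfected with multiple cis-element reporter units. Gain or loss fitted against DMSO.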

[4] = ATG_ISRE_CIS: Attagene CIS-FACTORIAL HepG2 Assay for human Interferon Regulatory Factor 1 (IRF1) binding to an Interferon-Stimulated Response Element (ISRE) (AID 2282948); settings: HepG2 ISRE cis-reporter (Attagene), mRNA transcription readout; actives raise or lower the signal
Summary of the method: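 Read-out: fluorescent RT-PCR products resolved by capillary electrophoresis, reporting endogenous transcription factor activity via ISRE-driven reporter mRNA in transfected HepG2 cells dosed for 24 h; gain or loss fitted relative to DMSO.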

[5] = ATG_M_32_CIS: Attagene CIS-FACTORIAL HepG2 Assay for M32 Transcription Factor (Internal Marker) (AID 2282949); settings: HepG2 Attagene cis-factorial M32 reporter, mRNA; actives raise or lower the signal;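 further: background control marker of the multiplexed CIS panel rather than a real target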
Summary of the method: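 HepG2 human liver cells transiently transfected with cis-promoter-driven multiple reporter transcription units, dosed 24 h. Reporter mRNA quantified by RT-PCR, FAM-labelled primer extension, HpaI digest and capillary electrophoresis; bidirectional fit versus DMSO baseline.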

[6] = ATG_M_06_CIS: Attagene CIS-FACTORIAL HepG2 Assay for M06 Transcription Factor (Internal Marker) (AID 2282950); settings: HepG2 Attagene CIS-FACTORIAL M06 internal marker reporter; actives raise or lower the signal
Summary of the method: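 Serves as a background control readout. Transfected HepG2 exposed to compounds for 24 h, then reporter transcripts quantified by fluorescent RT-PCR and capillary electrophoresis. Both directions fitted against DMSO baseline.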

[7] = target: Hypoxia-inducible factor 1-alpha (Homo sapiens) (UniProt Q16665); assay: ATG_HIF1a_CIS: Attagene CIS-FACTORIAL HepG2 Assay for human Hypoxia Inducible Factor 1 (HIF1A) (AID 2282951); settings: HepG2 Attagene cis-factorial HIF1a reporter transcription; actives raise or lower the signal
Chain of Hypoxia-inducible factor 1-alpha (Homo sapiens) (Q16665 whole entry, looked up, the tested form may be a part): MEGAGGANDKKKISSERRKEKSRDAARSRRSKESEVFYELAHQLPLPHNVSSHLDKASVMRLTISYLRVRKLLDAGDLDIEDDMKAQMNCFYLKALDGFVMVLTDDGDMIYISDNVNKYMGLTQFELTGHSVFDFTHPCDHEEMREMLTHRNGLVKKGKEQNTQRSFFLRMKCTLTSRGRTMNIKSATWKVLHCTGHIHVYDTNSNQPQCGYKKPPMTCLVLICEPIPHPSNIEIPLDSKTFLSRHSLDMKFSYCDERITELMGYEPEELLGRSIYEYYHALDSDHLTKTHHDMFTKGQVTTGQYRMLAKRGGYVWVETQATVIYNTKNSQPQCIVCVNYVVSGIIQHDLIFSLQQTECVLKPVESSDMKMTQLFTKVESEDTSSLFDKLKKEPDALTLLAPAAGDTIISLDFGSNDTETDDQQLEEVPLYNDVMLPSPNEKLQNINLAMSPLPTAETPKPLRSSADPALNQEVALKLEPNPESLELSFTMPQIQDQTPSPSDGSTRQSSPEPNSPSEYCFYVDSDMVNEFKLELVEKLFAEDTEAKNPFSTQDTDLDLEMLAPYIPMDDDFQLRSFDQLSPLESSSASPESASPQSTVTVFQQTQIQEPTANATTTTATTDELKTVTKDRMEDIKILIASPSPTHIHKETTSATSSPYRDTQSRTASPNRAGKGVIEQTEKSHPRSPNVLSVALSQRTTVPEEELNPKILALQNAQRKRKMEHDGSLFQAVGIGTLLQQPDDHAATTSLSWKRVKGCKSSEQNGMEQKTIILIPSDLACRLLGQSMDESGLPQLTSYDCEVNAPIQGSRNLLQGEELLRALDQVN
Summary of the method: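 Transient MRTU transfection of human HepG2 liver cells, 24 h compound treatment, then total RNA isolation, oligo(dT) reverse transcription, PCR amplification, fluorescent labelling and capillary electrophoresis of reporter fragments. Gain or loss relative to DMSO.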

[8] = target: Hepatocyte nuclear factor 6 (Homo sapiens) (UniProt Q9UBC0); assay: ATG_HNF6_CIS: Attagene CIS-FACTORIAL HepG2 Assay for human Hepatocyte Nuclear Factor 6 (HNF6) (AID 2282952); settings: HepG2 Attagene cis-factorial HNF6 reporter transcription; actives raise or lower the signal
Chain of Hepatocyte nuclear factor 6 (Homo sapiens) (Q9UBC0 whole entry, looked up, the tested form may be a part): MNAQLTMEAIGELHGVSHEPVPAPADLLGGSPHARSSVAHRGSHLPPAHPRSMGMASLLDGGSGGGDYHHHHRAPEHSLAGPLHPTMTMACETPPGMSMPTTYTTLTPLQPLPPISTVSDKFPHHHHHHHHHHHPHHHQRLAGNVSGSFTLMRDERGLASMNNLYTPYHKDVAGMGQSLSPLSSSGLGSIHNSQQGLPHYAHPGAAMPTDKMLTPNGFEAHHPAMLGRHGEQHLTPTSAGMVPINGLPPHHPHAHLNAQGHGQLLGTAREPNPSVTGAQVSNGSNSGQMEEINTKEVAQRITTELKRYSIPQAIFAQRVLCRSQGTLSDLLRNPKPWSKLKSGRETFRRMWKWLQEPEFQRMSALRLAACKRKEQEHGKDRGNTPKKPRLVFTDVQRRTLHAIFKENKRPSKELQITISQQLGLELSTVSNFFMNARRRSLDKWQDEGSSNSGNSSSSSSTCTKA
Summary of the method: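 Readout: fluorescent reporter-transcript fragments resolved by capillary electrophoresis after RT-PCR, reflecting endogenous factor activity in transfected HepG2. Exposure 24 h. Gain or loss of signal fitted bidirectionally against DMSO.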

[9] = target: Heat shock factor protein 1 (Homo sapiens) (UniProt Q00613); assay: ATG_HSE_CIS: Attagene CIS-FACTORIAL HepG2 Assay for human Heat Shock Transcription Factor 1 (HSE) (AID 2282953); settings: HepG2 HSE cis-reporter, Attagene RNA transcription; actives raise or lower the signal
Chain of Heat shock factor protein 1 (Homo sapiens) (Q00613 whole entry, looked up): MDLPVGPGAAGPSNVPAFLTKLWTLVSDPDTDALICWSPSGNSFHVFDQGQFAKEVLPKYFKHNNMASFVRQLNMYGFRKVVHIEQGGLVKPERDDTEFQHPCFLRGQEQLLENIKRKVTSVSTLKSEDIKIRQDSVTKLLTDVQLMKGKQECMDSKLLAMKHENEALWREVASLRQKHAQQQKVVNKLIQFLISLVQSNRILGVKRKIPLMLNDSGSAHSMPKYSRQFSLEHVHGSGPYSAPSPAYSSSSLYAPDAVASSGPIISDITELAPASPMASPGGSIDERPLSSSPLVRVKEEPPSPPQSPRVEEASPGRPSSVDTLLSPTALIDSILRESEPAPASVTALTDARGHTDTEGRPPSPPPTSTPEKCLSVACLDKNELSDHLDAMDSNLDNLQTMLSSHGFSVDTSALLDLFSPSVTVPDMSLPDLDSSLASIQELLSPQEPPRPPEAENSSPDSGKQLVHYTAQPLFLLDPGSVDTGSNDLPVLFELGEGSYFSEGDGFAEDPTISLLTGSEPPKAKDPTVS
Summary of the method: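 Endogenous transcription factor activity in transiently transfected HepG2, read as reporter mRNA by RT-PCR with fluorescent capillary electrophoresis after 24 h. Gain or loss of signal fitted versus DMSO baseline.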

[10] = ATG_PBREM_CIS: Attagene CIS-FACTORIAL HepG2 Assay for human Phenobarbital-responsive Enhancer Module (PBREM) (AID 2282955); settings: HepG2 PBREM cis-reporter, Attagene multiplexed transcription; actives raise or lower the signal
Summary of the method: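 Endogenous transcription factors in human liver HepG2 cells drive a PBREM cis-element reporter, whose transcript level after 24 h treatment is quantified by RT-PCR with capillary electrophoresis; activity fitted in both directions against DMSO.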

[11] = target: Paired box protein Pax-6 (Homo sapiens) (UniProt P26367); assay: ATG_Pax6_CIS: Attagene CIS-FACTORIAL HepG2 Assay for human Paired Box 6 (PAX6) (AID 2282956); settings: HepG2 CIS-FACTORIAL PAX6 reporter transcription, RNA readout; actives raise or lower the signal
Chain of Paired box protein Pax-6 (Homo sapiens) (P26367 whole entry, looked up): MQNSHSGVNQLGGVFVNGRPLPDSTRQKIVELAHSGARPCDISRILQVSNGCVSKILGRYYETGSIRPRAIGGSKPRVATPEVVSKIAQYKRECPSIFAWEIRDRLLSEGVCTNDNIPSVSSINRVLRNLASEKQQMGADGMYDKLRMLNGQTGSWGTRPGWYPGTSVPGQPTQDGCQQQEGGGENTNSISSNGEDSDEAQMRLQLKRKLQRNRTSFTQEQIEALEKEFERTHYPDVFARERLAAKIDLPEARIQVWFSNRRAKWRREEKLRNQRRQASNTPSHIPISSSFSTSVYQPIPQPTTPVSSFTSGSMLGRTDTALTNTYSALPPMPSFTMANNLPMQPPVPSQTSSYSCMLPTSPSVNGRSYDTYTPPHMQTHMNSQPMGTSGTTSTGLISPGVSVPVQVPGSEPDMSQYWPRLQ
Summary of the method: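 Readout: reporter transcript fluorescence after RT-PCR and capillary electrophoresis. Cells: HepG2, transiently transfected with cis-regulated MRTUs. Exposure 24 h. Gain or loss of signal fitted bidirectionally relative to DMSO.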

[12] = ATG_PXRE_CIS: Attagene CIS-FACTORIAL HepG2 Assay for human Pregnane X Receptor Element (PXRE) (AID 2282957); settings: HepG2 Attagene CIS-FACTORIAL PXRE reporter, mRNA; actives raise or lower the signal
Summary of the method: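 Read-out: fluorescence of reporter-specific RT-PCR products resolved by capillary electrophoresis, fitted bidirectionally relative to DMSO. Human HepG2 liver cells carried transfected cis-promoter reporter units and were exposed to chemicals for 24 h.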

[13] = ATG_RORE_CIS: Attagene CIS-FACTORIAL HepG2 Assay for human RAR-related Orphan Receptor Element (RORE) (AID 2282959); settings: HepG2 Attagene cis-factorial RORE reporter, mRNA; actives raise or lower the signal
Summary of the method: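 Transient MRTU transfection of human HepG2 liver cells (FuGene 6); 24 h compound exposure; TriZol RNA, oligo(dT) RT, PCR, FAM labeling, HpaI cut, CE fragment analysis. DMSO = negative control/baseline.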

[14] = target: Transcription factor Sp1 (Homo sapiens) (UniProt P08047); assay: ATG_Sp1_CIS: Attagene CIS-FACTORIAL HepG2 Assay for human Specificity Protein 1 (Sp1) (AID 2282961); settings: HepG2 Sp1 cis-reporter transcription, actives raise or lower the signal
Chain of Transcription factor Sp1 (Homo sapiens) (P08047 whole entry, looked up): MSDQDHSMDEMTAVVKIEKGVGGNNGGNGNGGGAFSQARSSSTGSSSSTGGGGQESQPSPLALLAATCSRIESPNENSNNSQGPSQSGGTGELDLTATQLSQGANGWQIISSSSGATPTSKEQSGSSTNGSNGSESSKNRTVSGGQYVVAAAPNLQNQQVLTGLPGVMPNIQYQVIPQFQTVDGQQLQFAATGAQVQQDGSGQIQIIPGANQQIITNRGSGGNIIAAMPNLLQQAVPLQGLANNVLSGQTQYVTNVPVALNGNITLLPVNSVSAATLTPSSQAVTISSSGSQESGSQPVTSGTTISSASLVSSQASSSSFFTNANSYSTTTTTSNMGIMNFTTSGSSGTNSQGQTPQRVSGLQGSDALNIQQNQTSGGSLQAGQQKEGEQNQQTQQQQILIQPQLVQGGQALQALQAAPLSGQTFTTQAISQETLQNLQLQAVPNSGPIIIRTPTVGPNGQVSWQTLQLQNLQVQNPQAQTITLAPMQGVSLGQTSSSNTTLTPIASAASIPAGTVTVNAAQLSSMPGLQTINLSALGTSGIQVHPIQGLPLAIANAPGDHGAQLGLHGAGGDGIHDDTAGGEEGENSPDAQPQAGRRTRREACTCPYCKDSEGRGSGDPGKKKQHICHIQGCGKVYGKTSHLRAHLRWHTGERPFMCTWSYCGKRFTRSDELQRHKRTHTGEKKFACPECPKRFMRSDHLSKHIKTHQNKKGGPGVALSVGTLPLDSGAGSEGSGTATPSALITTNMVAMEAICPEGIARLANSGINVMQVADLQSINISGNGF
Summary of the method: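 Transient MRTU-transfected HepG2, 24 h compound exposure. Total RNA → oligo(dT) RT → PCR of reporter → 6-FAM primer extension → HpaI digest → CE. Endpoint fitted both directions vs DMSO.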

[15] = ATG_SREBP_CIS: Attagene CIS-FACTORIAL HepG2 Assay for human Sterol Regulatory Element Binding (SREBP) (AID 2282962); settings: HepG2 Attagene cis-factorial SREBP reporter, mRNA; actives raise or lower the signal
Summary of the method: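 Readout: fluorescent reporter-transcript peaks resolved by capillary electrophoresis after RT-PCR. Cells were human HepG2 carrying transfected cis-promoter reporter constructs, dosed for 24 h. Gain or loss of signal was fitted against DMSO controls.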

[16] = target: Signal transducer and activator of transcription 3 (Homo sapiens) (UniProt P40763); assay: ATG_STAT3_CIS: Attagene CIS-FACTORIAL HepG2 Assay for human Signal Transducer and Activator of Transcription 3 (STAT3) (AID 2282963); settings: HepG2, Attagene cis-factorial STAT3 reporter transcription; actives raise or lower the signal
Chain of Signal transducer and activator of transcription 3 (Homo sapiens) (P40763 whole entry, looked up): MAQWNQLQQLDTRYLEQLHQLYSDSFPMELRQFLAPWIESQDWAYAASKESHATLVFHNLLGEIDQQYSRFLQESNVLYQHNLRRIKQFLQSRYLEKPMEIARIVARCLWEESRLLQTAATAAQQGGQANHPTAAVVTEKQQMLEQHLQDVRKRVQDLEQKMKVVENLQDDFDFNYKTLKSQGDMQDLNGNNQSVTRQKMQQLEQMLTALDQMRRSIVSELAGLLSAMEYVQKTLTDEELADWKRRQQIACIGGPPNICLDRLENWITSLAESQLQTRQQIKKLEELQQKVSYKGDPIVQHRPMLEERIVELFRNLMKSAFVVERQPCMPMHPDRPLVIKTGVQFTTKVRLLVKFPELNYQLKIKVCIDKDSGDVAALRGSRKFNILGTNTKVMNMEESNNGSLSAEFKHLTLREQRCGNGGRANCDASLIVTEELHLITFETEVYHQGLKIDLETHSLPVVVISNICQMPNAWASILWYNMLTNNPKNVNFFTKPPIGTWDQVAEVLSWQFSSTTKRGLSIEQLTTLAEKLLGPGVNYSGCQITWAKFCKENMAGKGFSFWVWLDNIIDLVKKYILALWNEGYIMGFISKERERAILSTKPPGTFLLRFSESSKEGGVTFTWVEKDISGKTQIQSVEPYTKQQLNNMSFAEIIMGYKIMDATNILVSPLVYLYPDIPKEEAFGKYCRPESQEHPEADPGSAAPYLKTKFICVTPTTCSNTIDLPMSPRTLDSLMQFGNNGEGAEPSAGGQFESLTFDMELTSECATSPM
Summary of the method: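 Readout is reporter transcript quantified by RT-PCR and capillary electrophoresis, with 6-FAM primer extension and HpaI digestion. Total RNA is taken 24 h after dosing transiently transfected HepG2 carrying cis-regulated reporter units. Bidirectional fit against DMSO.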

[17] = ATG_TA_CIS: Attagene CIS-FACTORIAL HepG2 Assay for human TA Basal Promoter (AID 2282964); settings: HepG2 Attagene CIS-factorial TA basal promoter reporter; actives raise or lower the signal
Summary of the method: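 Background-control readout: TA basal promoter reporter mRNA, fitted in both directions relative to DMSO. Measured by RT-PCR and capillary electrophoresis 24 hours after treating HepG2 human liver cells transiently carrying multiplexed cis-regulated reporter constructs.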

[18] = ATG_MRE_CIS: Attagene CIS-FACTORIAL HepG2 Assay for human Metal Responsive Element (MRE) (AID 2282954); settings: HepG2 MRE cis-reporter transcription, Attagene multiplex; actives raise or lower the signal
Summary of the method: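 Endogenous MRE-dependent transcription read as reporter mRNA in transiently transfected human HepG2 cells at 24 h. RNA reverse-transcribed, PCR-amplified, labelled and resolved by capillary electrophoresis; gain or loss relative to DMSO.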

[19] = ATG_Sox_CIS: Attagene CIS-FACTORIAL HepG2 Assay for human SRY-box transcription factor (SOX) (AID 2282960); settings: HepG2 Attagene cis-factorial SOX reporter, mRNA; actives raise or lower the signal
Summary of the method: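 Endogenous factor activity in human liver HepG2 cells carrying transfected cis-regulated reporter units. RNA taken 24 h post-dose, reverse-transcribed, PCR-amplified and sized by capillary electrophoresis. Gain or loss of signal fitted relative to DMSO.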

[20] = ATG_PPRE_CIS: Attagene CIS-FACTORIAL HepG2 Assay for human Peroxisome Proliferator-activated Response Element (PPRE) (AID 2282958); settings: HepG2 PPRE cis-element reporter, Attagene transcription factor profiling; actives raise or lower the signal
Summary of the method: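 HepG2, transient MRTU transfection (cis promoter elements, endogenous TFs). 24 h dosing. RNA → oligo(dT) RT → PCR → 6-FAM primer extension → HpaI digest → CE. Bidirectional fit vs DMSO.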

Measured: AC50

CC(C)=CCl
not listed: [18] | [19] | [20]
inactive: all other assays above

CCCCC1C(=O)N(c2ccccc2)N(c2ccccc2)C1=O
active: [12] 1.44 µM
not listed: [9] | [10] | [11] | [20]
inactive: all other assays above

CCN1CCCC1=O
not listed: [18] | [20]
inactive: all other assays above

CC1CCC(=O)C1=O (stereo unspecified)
active: [12] 59 µM
not listed: [11] | [13]
inactive: all other assays above

CCCCCC(=O)OCC
not listed: [10] | [17] | [20]
inactive: all other assays above

CCC(C)C(=O)OCCc1ccccc1 (stereo unspecified)
not listed: [10] | [11] | [19]
inactive: all other assays above

CCCCNS(=O)(=O)c1ccccc1
active: [12] 26.7 µM
not listed: [8] | [10] | [17] | [20]
inactive: all other assays above

CCC1COC(=O)O1 (stereo unspecified)
active: [12] 16.6 µM
not listed: [8] | [10] | [18]
inactive: all other assays above
